Test [1] has as its target T1, Serine/threonine-protein kinase D2 (Homo sapiens) (UniProt Q9BZL6).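 Further: mean value of PRKD2 inhibition, from the GSK PKIS screening panel.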
T1 sequence (whole entry): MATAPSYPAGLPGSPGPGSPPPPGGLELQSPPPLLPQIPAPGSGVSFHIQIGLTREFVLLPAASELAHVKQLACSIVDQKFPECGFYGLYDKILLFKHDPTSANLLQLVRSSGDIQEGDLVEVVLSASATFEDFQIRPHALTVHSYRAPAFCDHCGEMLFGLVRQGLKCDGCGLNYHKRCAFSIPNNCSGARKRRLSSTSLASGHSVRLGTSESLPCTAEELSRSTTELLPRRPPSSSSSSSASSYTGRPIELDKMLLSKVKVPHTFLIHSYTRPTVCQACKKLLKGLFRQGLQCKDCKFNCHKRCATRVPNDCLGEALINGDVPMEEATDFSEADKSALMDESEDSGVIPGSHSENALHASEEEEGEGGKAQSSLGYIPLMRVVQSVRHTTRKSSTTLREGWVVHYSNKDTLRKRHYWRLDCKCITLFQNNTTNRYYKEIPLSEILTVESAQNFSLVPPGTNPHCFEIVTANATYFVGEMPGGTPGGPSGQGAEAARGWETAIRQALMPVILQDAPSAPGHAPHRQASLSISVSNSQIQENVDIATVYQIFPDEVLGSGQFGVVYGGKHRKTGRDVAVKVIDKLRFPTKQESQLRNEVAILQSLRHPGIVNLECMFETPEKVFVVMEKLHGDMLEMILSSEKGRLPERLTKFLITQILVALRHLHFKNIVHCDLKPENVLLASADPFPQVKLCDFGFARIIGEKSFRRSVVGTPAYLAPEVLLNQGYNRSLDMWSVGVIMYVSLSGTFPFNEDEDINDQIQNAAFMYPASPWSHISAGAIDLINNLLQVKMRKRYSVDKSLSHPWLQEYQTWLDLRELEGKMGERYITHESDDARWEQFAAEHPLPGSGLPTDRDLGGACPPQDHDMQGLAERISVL
Particulars: at 1 µM.

Test [2] deals with T2, Serine/threonine-protein kinase D3 (Homo sapiens) (UniProt O94806).
T2 sequence (whole entry): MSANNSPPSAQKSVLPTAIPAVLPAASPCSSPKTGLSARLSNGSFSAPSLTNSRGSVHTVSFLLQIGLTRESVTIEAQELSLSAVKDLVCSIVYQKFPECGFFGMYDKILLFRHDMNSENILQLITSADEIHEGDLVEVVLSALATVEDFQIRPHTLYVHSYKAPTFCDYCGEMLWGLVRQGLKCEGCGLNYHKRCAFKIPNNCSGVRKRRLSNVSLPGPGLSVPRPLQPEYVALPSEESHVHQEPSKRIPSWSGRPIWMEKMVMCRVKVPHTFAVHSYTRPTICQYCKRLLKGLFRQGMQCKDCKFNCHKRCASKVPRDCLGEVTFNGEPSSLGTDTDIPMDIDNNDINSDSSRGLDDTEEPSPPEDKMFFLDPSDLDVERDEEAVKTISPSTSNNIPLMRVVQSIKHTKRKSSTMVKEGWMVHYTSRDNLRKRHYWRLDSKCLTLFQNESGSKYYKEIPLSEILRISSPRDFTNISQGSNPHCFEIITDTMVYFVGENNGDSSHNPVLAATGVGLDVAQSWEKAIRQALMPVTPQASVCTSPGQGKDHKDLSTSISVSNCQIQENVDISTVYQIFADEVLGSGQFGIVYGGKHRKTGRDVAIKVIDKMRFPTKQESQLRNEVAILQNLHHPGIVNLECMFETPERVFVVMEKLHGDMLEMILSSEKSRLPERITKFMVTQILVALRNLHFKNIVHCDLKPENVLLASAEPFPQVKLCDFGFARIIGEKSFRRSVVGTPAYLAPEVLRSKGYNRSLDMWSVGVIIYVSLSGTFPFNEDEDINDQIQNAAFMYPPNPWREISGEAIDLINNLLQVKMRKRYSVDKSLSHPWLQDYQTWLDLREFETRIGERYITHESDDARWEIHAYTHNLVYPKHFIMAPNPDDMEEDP
The note with it: at 0.1 µM.

Test [3] has as its target T2, Serine/threonine-protein kinase D3 (Homo sapiens). The note with it: at 1 µM.
For test [4], the target named is T3, cGMP-dependent protein kinase 1 (Homo sapiens) (UniProt Q13976).
T3 sequence (whole entry): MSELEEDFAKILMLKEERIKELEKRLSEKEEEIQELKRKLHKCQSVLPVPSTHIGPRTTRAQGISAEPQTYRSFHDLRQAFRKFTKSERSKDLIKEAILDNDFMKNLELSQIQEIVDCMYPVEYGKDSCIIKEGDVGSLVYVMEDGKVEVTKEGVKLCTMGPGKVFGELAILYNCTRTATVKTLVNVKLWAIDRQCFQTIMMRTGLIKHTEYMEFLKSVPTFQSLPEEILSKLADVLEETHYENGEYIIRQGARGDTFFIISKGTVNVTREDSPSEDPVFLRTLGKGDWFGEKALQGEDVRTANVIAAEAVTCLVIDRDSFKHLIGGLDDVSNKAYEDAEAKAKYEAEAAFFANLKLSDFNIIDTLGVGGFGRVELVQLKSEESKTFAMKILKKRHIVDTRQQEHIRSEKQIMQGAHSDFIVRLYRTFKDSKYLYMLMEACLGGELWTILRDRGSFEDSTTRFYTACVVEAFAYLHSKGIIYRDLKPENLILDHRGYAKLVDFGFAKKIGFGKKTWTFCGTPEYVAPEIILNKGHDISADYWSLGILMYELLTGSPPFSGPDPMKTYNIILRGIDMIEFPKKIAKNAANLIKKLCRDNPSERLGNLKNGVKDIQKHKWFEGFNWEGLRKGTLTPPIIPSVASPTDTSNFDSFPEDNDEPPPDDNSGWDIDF
Particulars: at 0.1 µM.

For test [5], the target named is T3, cGMP-dependent protein kinase 1 (Homo sapiens). The note with it: at 1 µM.
Test [6] has as its target T4, cGMP-dependent protein kinase 2 (Homo sapiens) (UniProt Q13237).
T4 sequence (whole entry): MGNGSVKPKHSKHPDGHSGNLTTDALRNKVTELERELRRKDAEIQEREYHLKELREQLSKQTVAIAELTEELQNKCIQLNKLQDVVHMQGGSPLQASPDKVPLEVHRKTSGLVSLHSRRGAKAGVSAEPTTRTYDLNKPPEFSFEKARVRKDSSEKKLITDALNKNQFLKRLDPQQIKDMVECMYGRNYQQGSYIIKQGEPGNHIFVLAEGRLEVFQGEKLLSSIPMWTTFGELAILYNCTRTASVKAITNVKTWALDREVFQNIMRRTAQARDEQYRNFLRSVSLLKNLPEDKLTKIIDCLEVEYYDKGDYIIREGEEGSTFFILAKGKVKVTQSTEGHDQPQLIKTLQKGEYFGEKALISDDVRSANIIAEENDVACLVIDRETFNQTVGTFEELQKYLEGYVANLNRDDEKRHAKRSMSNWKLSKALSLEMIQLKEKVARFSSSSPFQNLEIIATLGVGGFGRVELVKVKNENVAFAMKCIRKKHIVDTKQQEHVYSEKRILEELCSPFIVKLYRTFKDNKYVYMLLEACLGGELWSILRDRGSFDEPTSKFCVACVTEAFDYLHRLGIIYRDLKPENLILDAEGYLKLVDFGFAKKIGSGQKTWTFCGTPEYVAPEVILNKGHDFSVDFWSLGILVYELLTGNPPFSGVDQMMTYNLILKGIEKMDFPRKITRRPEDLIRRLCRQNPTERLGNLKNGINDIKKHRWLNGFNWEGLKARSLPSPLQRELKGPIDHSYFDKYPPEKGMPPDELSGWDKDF
Particulars: at 0.1 µM.

Test [7] concerns the target T4, cGMP-dependent protein kinase 2 (Homo sapiens). Particulars: at 1 µM.
In test [8] the target is T5, cAMP-dependent protein kinase catalytic subunit PRKX (Homo sapiens) (UniProt P51817).
T5 sequence (whole entry): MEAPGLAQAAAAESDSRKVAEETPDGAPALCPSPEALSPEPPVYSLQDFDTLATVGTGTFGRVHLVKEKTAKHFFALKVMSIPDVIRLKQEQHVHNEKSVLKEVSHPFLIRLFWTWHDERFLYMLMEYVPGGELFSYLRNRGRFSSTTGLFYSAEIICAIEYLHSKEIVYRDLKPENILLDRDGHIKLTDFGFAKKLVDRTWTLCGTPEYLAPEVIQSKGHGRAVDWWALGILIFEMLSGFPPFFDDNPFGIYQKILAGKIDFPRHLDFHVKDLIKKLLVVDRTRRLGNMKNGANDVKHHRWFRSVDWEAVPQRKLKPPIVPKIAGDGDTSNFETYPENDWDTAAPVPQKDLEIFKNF
The note with it: at 0.1 µM.

In test [9] the target is T5, cAMP-dependent protein kinase catalytic subunit PRKX (Homo sapiens). Particulars: at 1 µM.
Test [10] concerns the target Rho-associated protein kinase 1 (Homo sapiens) (UniProt Q13464). The note with it: at 0.1 µM.
The target is the same in test [11]. The note with it: at 1 µM.
Test [12] deals with Rho-associated protein kinase 2 (Homo sapiens) (UniProt O75116). The note with it: at 0.1 µM.
Chain of Rho-associated protein kinase 2 (Homo sapiens) (O75116 whole entry, looked up): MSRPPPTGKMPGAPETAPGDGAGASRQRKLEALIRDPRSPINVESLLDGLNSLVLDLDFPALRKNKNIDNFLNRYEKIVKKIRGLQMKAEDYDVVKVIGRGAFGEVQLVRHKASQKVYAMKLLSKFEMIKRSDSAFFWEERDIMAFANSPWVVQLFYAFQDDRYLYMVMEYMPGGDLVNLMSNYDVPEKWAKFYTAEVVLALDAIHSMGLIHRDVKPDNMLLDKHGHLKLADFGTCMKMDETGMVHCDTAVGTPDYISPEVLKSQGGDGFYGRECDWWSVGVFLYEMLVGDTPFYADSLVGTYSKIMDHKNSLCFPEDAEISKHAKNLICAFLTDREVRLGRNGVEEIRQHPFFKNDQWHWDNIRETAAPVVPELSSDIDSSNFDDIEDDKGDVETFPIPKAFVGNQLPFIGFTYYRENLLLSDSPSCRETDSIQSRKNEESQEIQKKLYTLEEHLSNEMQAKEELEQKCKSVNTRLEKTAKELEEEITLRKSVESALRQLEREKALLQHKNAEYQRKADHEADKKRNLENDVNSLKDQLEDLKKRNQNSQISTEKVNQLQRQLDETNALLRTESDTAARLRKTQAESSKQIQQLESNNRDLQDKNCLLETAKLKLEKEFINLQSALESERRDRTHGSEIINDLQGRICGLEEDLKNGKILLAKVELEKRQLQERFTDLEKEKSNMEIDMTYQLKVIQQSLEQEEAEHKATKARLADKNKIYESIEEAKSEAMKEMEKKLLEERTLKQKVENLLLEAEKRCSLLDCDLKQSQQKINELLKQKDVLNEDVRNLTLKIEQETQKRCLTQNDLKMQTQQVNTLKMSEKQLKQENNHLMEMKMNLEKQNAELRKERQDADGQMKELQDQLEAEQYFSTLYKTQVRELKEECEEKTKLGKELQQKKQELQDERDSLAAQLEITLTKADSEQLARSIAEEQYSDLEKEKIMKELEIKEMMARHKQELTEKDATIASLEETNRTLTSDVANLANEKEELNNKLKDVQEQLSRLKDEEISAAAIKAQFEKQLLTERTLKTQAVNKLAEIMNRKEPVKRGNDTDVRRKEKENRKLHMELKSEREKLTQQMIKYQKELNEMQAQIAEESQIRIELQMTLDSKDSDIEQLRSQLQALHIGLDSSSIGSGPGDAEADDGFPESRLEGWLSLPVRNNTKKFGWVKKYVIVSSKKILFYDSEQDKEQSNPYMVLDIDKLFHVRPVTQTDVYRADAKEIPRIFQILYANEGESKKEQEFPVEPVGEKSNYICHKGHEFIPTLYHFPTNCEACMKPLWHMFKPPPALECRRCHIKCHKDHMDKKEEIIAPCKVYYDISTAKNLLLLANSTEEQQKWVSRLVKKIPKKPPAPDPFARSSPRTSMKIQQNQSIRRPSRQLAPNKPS
The target is the same in test [13]. Particulars: at 1 µM.
Test [14] addresses Ribosomal protein S6 kinase alpha-1 (Homo sapiens) (UniProt Q15418). Particulars: at 0.1 µM.
The target is the same in test [15]. The note with it: at 1 µM.
Test [16] deals with Ribosomal protein S6 kinase alpha-3 (Homo sapiens) (UniProt P51812). Particulars: at 0.1 µM.
Chain of Ribosomal protein S6 kinase alpha-3 (Homo sapiens) (P51812 whole entry): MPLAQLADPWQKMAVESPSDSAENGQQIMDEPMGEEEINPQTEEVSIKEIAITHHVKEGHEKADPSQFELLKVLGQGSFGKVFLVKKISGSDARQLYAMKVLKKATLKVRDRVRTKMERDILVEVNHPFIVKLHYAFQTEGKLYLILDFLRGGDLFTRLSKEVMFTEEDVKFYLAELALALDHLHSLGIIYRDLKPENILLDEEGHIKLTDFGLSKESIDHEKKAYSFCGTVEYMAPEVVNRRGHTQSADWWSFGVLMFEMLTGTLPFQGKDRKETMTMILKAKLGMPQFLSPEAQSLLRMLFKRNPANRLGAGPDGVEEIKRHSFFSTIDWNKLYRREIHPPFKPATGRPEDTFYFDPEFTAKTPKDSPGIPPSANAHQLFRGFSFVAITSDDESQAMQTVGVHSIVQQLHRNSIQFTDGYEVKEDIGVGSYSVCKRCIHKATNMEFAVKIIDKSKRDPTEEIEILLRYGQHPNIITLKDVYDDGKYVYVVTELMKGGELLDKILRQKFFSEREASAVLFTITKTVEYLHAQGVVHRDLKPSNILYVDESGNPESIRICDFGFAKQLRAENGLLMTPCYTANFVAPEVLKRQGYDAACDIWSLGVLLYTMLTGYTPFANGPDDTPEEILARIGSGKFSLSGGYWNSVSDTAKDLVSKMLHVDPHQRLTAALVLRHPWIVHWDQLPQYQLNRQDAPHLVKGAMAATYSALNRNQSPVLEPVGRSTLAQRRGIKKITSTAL
For test [17] the target is unchanged. Particulars: at 1 µM.
Test [18] concerns the target Ribosomal protein S6 kinase alpha-2 (Homo sapiens) (UniProt Q15349). The note with it: at 0.1 µM.
The target is the same in test [19]. Particulars: at 1 µM.
The target of test [20] is Ribosomal protein S6 kinase alpha-6 (Homo sapiens) (UniProt Q9UK32). Particulars: at 0.1 µM.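 Further: reported value is the mean inhibition of RSK4, from the GSK PKIS kinase inhibitor screen.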
Chain of Ribosomal protein S6 kinase alpha-6 (Homo sapiens) (Q9UK32 whole entry): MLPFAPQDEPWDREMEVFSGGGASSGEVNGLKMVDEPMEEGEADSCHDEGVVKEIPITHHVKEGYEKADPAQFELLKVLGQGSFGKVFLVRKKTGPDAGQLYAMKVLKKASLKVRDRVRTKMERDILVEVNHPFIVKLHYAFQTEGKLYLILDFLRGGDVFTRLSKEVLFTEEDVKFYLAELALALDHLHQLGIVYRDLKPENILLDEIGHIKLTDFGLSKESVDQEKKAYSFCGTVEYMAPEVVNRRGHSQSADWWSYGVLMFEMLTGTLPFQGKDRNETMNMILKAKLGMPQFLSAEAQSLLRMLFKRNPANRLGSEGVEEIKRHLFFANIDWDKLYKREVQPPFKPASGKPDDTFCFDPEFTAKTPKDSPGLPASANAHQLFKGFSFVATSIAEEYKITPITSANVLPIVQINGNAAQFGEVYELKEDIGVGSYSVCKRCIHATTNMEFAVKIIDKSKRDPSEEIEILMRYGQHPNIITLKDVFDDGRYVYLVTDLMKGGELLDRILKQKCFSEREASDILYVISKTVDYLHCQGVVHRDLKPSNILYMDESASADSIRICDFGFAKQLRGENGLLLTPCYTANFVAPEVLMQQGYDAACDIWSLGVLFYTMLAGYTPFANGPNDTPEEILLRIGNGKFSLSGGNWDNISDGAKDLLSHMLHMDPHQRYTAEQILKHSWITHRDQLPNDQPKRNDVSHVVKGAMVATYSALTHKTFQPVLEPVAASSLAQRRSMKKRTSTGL

What is called inhibition is the change of the read-out against control, counted positive when it falls.

Chain of Rho-associated protein kinase 1 (Homo sapiens) (Q13464 2-1354 limits assumed): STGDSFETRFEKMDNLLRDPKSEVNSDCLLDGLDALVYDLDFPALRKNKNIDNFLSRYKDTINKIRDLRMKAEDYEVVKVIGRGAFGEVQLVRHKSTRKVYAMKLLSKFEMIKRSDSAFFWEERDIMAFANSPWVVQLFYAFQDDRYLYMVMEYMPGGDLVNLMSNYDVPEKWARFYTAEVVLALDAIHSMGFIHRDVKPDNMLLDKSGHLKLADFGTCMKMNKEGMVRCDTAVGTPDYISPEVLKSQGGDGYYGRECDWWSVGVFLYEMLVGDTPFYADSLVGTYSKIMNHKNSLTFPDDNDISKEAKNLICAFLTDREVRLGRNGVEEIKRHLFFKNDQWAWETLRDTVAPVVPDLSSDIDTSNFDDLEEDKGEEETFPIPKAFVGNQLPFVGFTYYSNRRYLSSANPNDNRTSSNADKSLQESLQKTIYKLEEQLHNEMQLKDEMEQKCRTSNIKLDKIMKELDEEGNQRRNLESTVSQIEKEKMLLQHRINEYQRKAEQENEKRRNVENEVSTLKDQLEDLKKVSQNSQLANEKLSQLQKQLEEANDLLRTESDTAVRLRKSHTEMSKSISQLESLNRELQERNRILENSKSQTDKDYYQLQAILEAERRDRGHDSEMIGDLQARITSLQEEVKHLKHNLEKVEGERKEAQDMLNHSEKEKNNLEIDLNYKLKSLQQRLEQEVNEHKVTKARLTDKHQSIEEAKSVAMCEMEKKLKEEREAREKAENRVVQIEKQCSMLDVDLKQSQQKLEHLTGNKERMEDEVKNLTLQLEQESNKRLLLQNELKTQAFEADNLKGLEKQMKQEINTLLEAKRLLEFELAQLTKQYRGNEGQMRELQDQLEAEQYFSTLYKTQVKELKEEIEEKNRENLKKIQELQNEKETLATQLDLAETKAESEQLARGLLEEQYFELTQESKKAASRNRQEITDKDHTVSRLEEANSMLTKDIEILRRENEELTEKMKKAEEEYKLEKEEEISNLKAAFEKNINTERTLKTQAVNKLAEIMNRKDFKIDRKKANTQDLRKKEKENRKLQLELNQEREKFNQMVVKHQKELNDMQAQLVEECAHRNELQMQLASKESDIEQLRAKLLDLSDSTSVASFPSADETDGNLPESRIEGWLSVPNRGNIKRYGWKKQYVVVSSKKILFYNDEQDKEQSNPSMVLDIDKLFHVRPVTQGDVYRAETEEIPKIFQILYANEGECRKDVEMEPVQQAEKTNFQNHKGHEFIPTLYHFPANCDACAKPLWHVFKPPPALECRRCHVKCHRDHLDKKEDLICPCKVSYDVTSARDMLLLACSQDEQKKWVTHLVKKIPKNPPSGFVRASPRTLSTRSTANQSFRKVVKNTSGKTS
Chain of Ribosomal protein S6 kinase alpha-2 (Homo sapiens) (Q15349 whole entry): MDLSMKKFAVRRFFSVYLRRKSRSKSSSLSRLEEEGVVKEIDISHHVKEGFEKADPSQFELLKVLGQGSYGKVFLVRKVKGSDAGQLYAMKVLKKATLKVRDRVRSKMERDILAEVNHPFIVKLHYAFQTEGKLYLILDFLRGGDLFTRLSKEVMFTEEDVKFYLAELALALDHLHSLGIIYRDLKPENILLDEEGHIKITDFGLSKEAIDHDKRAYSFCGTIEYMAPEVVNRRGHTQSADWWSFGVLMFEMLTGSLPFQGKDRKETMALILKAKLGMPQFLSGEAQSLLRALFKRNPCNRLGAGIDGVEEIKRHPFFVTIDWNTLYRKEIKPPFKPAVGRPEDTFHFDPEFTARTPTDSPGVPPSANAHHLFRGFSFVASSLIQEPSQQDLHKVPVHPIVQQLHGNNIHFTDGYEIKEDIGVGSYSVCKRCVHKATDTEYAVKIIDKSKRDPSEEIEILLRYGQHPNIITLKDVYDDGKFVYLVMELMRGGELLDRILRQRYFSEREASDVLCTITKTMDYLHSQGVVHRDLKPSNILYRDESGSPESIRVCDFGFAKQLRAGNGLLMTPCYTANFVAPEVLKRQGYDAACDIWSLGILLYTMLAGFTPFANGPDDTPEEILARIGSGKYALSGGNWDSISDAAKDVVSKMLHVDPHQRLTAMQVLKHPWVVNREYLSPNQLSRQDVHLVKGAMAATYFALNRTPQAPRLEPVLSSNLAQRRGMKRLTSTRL

For `Cc1ccc(NC(=O)CC2CC2)cc1-c1ccc(C(=O)NCC2CC2)cc1`, the inhibition was 3.78% in [1]; 3.15% in test [2]; 3.66% in test [3]; 2.45% in test [4]; 1.88% in test [5]; 1.38% in [6]. For the same molecule, the inhibition in test [7] turned out to be 2.64%; in [8] it was 1.92%; in test [9], 2.19%; in test [10], 1%; in test [11], 2.07%; in [12] it was 3.27%. Moreover, the inhibition came to 5.25% in [13]; 1.91% in test [14]; 2.35% in test [15]; 0.73% in test [16]; 1.14% in [17]; 1.88% in test [18]. Further, the inhibition in test [19] amounted to 2.04%; in test [20], 1.16%.
On to `Nc1ccc(C#Cc2cncnc2Nc2ccc(OCc3cccc(F)c3)c(Cl)c2)cc1`, for which the inhibition in [1] was determined as 2.21%; in test [2], 2.59%; in [3] it was 2.64%; in test [4], 3.04%; in [5], 1.31%; in [6], 2.28%. Further, the inhibition in test [7] came out at 0.99%; in test [8], 1.33%; in [9], 1.72%; in test [10] it was 0.74%; in test [11], 2.72%; in test [12] it was 1.93%. Further, the inhibition in test [13] came to 1.92%; in [14], 1.19%; in test [15], 1.59%; in [16], 0.98%; in [17], 1.75%; in test [18], 1.56%. For the same molecule, the figures for the inhibition in test [19] and in test [20] were 3.21% and 0.9%, respectively.
`COc1cc2ncnc(Nc3ccc4c(cnn4Cc4ccccc4)c3)c2cc1OC`: the inhibition in test [1] was 3%; in [2], 2.69%; in [3], 4.17%; in [4], 1.58%; in test [5] it was 1.78%; in test [6] it was 1.02%. In addition, the inhibition in test [7] is 0.7%; in test [8], 1.5%; in [9] it was 1.55%; in test [10], 2.33%; in test [11], 6.38%; in test [12], 2.52%. Besides, the inhibition in test [13] came out at 7.05%; in test [14] it was 0.76%; in test [15], 2.15%; in test [16], 0.6%; in test [17] it was 2.23%; in [18], 2.97%. In addition, the inhibition in test [19] came to 3.65%; in [20] it was 1.46%.
